The entries come from a sample that favours hits as a whole.
Luciferase inh – qHTS Assay for Inhibitors of Firefly Luciferase; purified firefly luciferase, luminescence, 8 min; hit rate 2.2% among 72,000; Luciferin 4-monooxygenase (Photinus pyralis), P08659; AID 411, 2009; Potency, µM (highest dose often 57.1 µM), inactives show at the top dose activity change, negative = inhibition, most hits filed as inhibitors; also: potency is read from the fitted curve at half-maximal effect; % is scaled to controls: 0 for no effect and ±100 for the full control effect; nearly all actives have a fitted effect of over 40% in size
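Here, luciferase activity is measured as luminescence following an 8 min room-temperature reaction at 10 uM ATP, pH 7.2. Every library sample is titrated.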
IMPase cell inh – qHTS Assay for Identifying the Cell-Membrane Permeable IMPase Inhibitors | 120,000 tested, under 10 active | CHO-M1 cells, IP1 accumulation, HTRF TR-FRET ratio | Inositol monophosphatase 1 (Rattus norvegicus), P97697 | AID 901, 2007 | inhibition (IP1 accumulation), % at 46.1 µM; active = well fitted curve in the direction sought with a large enough effect in the signal ratio, not every such curve was filed as active; inconclusive = small, poorly fitted or top-dose-only effect, or a change in a side signal; inactive = no such curve, though single readings can be large or run the other way; the % refers to the signal ratio;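 also: cells stimulated with carbachol in lithium chloride buffer; plate controls were DMSO basal wells for no effect and reference inhibitor wells for full effect; higher means more IMPase inhibition seen as more IP1 and lower FRET ratio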
Target sequence (P97697 whole entry, looked up): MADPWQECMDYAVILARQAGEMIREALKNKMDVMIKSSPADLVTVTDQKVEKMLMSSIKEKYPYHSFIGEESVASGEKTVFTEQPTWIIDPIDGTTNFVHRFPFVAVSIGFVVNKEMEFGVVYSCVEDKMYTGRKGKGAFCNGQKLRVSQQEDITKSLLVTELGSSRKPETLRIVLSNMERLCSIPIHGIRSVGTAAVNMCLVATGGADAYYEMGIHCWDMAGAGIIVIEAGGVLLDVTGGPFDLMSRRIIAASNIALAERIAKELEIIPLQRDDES
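Seeded CHO-M1 cells were dosed with compound at up to 46 uM, stimulated with carbachol for 30 min, then lysed in IP-One detection reagents. Higher IP1 lowers the TR-FRET signal.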
p53ts 39C tox – qHTS Screen for Compounds that Selectively Target Cancer Cells with p53 Mutations: Cytotoxicity of p53ts Cells at the Nonpermissive Temperature; H1299-p53A138V viability at 39C, ATP luminescence, 24 h; Potency, µM (top dose mostly 46.1 µM), for inactives: top-dose activity change, negative = cell killing, hits mostly cytotoxic; hit rate 1.5% among 130,000; AID 902, 2007; also: potency is read from the fitted curve at half-maximal effect; % is scaled to controls: 0 for no effect and ±100 for the full control effect; nearly all actives have a fitted effect of over 55% in size
p53ts 32C tox – qHTS Screen for Compounds that Selectively Target Cancer Cells with p53 Mutations: Cytotoxicity of p53ts Cells at the Permissive Temperature | AID 924, 2007 | H1299-p53A138V at 32C, ATP luminescence viability, 24 h | Potency, µM (highest dose often 46.1 µM), for inactives: top-dose activity change, negative = cytotoxicity, hits mostly cytotoxic | hit rate 0.93% among 130,000;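 also: potency is read from the fitted curve at half-maximal effect; 0% = DMSO and -100% = full killing by reference compound; nearly all actives have a fitted effect of over 55% in size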
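H1299-p53 A138V cells (temperature-sensitive p53) exposed 24 h to up to 46 uM compound at 32C, where p53 is wild-type in conformation. Viability read as ATP luminescence and normalised to DMSO and 100 uM tamoxifen. AC50 fitted with the Hill equation.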
Hsp90 Hop PPI – qHTS Assay for Disrupters of an Hsp90 Co-Chaperone Interaction; AlphaScreen TPR2A-His6 binding biotin-Hsp90 C-terminal peptide; Potency, µM (doses to about 57 µM), for the others: top-dose activity change, negative = inhibition; hit rate 0.44% among 71,000; active = well fitted curve in either direction with a large enough effect; inconclusive = small, poorly fitted or top-dose-only effect, or another doubt; also: potency is read from the fitted curve at half-maximal effect; % is scaled to controls: 0 for no effect and ±100 for the full control effect
IkB signaling – IkB Signaling. Potency, µM (doses to about 57.1 µM), without a hit: at the top dose IkBa stabilization activation. AID 445, 2006. hit rate 0.04% among 110,000. ABC-DLBCL IkBa-CBG/CBR dual luciferase ratio, 4 h; response scale: scaled: untreated 0%, proteasome inhibitor 100%; active = well fitted curve in the direction sought with a large enough effect in the signal ratio, not every such curve was filed as active; inconclusive = small, poorly fitted or top-dose-only effect, or a change in a side signal; the % refers to the signal ratio;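 also: potency is read from the fitted curve at half-maximal effect; the direction sought is a rising ratio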
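Luminescence ratio of IκBα-fused green versus native red beetle luciferase in OCI-Ly3 cells, 4 h post-doxycycline with compound; red signal alone, scaled from basal (0%) to zero light (-100%), flagged nonspecific or cytotoxic effects.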
* = called active by the depositor; ? = inconclusive; . = no result given; [ ] = another dose, or the depositor's remark. Unless noted, calls follow the shape of the dose curve; as a rule, active = well fitted curve in the direction sought with a large enough effect; inconclusive = small, poorly fitted or top-dose-only effect, or another doubt; inactive = no such curve, though single readings can be large; an effect the other way counts as inactive or inconclusive.

SMILES	Luciferase inh	IMPase cell inh	p53ts 39C tox	p53ts 32C tox	Hsp90 Hop PPI	IkB signaling
CC(C)c1ccc(S(=O)(=O)NCc2nc3cccnc3n2Cc2ccc(F)cc2)cc1	.	.	-17%	-5%	.	?
Cc1cc(C)c2nc(N3CCCC(C(=O)NCCCN4CCOCC4)C3)sc2c1 (stereo not given)	.	1	.	.	.	.
CCCC(=O)Nc1cccc(OCc2cc(=O)n3cccc(C)c3n2)c1	.	.	16%	-1%	.	?
O=C(Nc1ccc2c(c1)nc1n2CCSC1)c1ccco1	6.3µM*	2	3.2µM*	2µM*	-5%	?
CCN(CC)CCCNC(=O)c1ccc2c(c1)N(Cc1c(F)cccc1Cl)C(=O)c1ccccc1S2	.	.	13µM*	-8%	.	?
O=C(Nc1cccc(Cl)c1)c1cnc[nH]1	.	.	24%	-8%	.	?
COCCn1c(C)cc(C(=O)CSc2nc3ccccc3o2)c1C	7.9µM*	10	-17%	-17%	-11%	5%
COc1cc(-c2nc3cnccn3c2Nc2ccc(C(C)C)cc2)ccc1O	.	-6	?	?	.	?
COc1ccc(OC)c(NC(=O)c2c(NCc3ccc(OC)c(OC)c3)sc3c2CCC(C)C3)c1 (stereo not given)	.	.	35%	25%	.	?
CCCN(CCC)CCCNC(=O)C1CCN(c2nc3ccc(CC)cc3s2)CC1	.	.	?	13µM*	.	?
Cc1ccc(-n2ncc3c(N4CCCCCC4)ncnc32)cc1	.	.	2.5µM*	3.2µM*	.	2%
CCN(Cc1nc(-c2ccc(OC)c(OC)c2)no1)S(=O)(=O)c1ccc(OC)cc1	.	.	-22%	7%	.	?
CCCCc1ccc(C(=O)Nc2ccc3nc(N4CCN(CC)CC4)cc(C)c3c2)cc1	.	.	7.9µM*	-8%	.	?
Cc1cc(C)c(NC(=O)Cn2c(=O)n(Cc3ccc(C(=O)NCc4ccco4)cc3)c(=O)c3sccc32)c(C)c1	.	.	25µM*	?	.	?
CCCn1c(=O)n(-c2ccccc2)c(=O)c2sc3ccccc3c21	.	.	1%	5%	.	-1%
Cc1cc(C)c(-c2n[nH]c3c2C(c2ccccc2F)N(Cc2ccco2)C3=O)c(O)c1 (stereo not given)	.	.	16µM*	-23%	.	?
O=S(=O)(Nc1cccc(-c2ccc(N3CCCCC3)nn2)c1)c1cccc(F)c1	.	.	?	10µM*	.	-2%
COc1ccc(OC(=O)c2ccncc2)cc1	-4%	-4	-4%	14%	5%	0%
Cn1cc(C(=O)N2CCN(c3cccc(C(F)(F)F)c3)CC2)c2c3ccccc3n(C)c2c1=O	.	.	13µM*	-5%	.	?
CCOc1cc(CNCCSc2nnnn2C)ccc1OCc1ccc(Cl)cc1Cl	.	.	13µM*	35µM*	.	?
CCc1ccccc1NS(=O)(=O)c1ccc2oc(=O)c3ncn(C)c3c2c1	.	.	-10%	-15%	.	1%
COc1ccccc1-c1noc(-c2ccccc2C(=O)Nc2ccccc2)n1	-18%	-2	4%	-2%	-3%	3%
Cc1ccccc1NC(=O)CSc1nc2ccccc2c2nc(CCn3c(C)nc4ccccc43)nn12	.	.	-21%	3%	.	-1%
CC(C)Oc1cccc(C(=O)Nc2ccc(CN3CCOCC3)cc2)c1	?	11[1.84 µM]	-20%	-16%	1%	?
COc1ccccc1N1CCN(Cc2cc(COC(C)C)c3cccnc3c2O)CC1	.	.	2.5µM*	?	.	?
SMILES	Luciferase inh	IMPase cell inh	p53ts 39C tox	p53ts 32C tox	Hsp90 Hop PPI	IkB signaling
CCOCCOCC	.	.	0%	4%[1.84 µM]	-11%	-1%
Cc1ccc(/C=C/c2onc(C)c2S(=O)(=O)N2CCC(C(=O)Nc3cccc(C#N)c3)CC2)cc1	.	.	-9%	7%	.	-1%
CC1(C)Oc2ccc(NC(=O)C3COc4ccccc4O3)cc2O1 (stereo not given)	13µM*	7	?	?	1%	-1%
CC(C)Oc1ccc(CNS(=O)(=O)c2ccc3c(c2)C(C)(C)C(=O)N3C)cc1	.	.	-9%	-3%	.	0%
NC(=O)c1ccc(-c2ncc(-c3ccccc3)o2)cc1	13µM*	-3	20µM*	?	?	7%
Cc1ccc(Cc2nc3ccccc3nc2SCC(=O)N2CCCCC2)cc1	.	.	3%	4%	.	?
CSc1cccc(Nc2cc(C(=O)NCCCN(Cc3ccccc3)C(C)C)c3ccccc3n2)c1	.	.	16µM*	?	.	-5%
Cc1ccc(-n2c(SCc3ccccc3C)nc3[nH]ncc3c2=O)cc1C	.	.	25µM*	15%	.	?
NCCSCCc1ccccc1	2%[11.4 µM]	.	11%[9.22 µM]	-1%[9.22 µM]	1%[11 µM]	-1%[11.4 µM]
COc1ccc2c(c1OC)C(=O)N1c3ccccc3COC21 (stereo not given)	10µM*	11	16µM*	13µM*	-2%	2%
COc1ccccc1Nc1c2c(nc3ccc(NC(=O)c4cccc(F)c4)cc13)CCCC2	.	.	5µM*	10µM*	.	-1%
N#C[C@@H](Cc1ccc(O)c(O)c1)C(=O)N1CCc2ccccc21	1%	3	43%	60%	6.3µM*	2%
COC1=C(OC)C(=O)c2ccccc2C1=O	-6%	13	4µM*	6.3µM*	-24%	20%
O=C(Nc1ccc(F)c(F)c1)C1CCCN1S(=O)(=O)c1cccc2nsnc12 (stereo not given)	.	.	-7%	3%	.	0%
Cc1cccc(C)c1NC(=O)c1oc2ccc3c(c2c1C)C(=O)CC(C)(C)O3	.	.	-1%	21%	.	?
CC(=O)Oc1ccc2c(c1)CCC1C2CC[C@]2(C)C(OC(C)=O)CCC12 (stereo not given in full)	.	.	25µM*	?	.	.
O=C(Nc1ccc(-c2nc3ccccc3[nH]2)cc1)c1ccco1	4µM*	6	?	?	-7%	1%
c1c2c(cc3sc(N4CCCCC4)nc13)OCO2	6.3µM*	8	10µM*	6.3µM*	-8%	?
CC(=O)OCC1OC(C#Cc2ccc(Cl)cc2)C=CC1OC(C)=O (stereo not given)	.	.	2%[9.22 µM]	2%[9.22 µM]	.	.
COc1ccc(OC)c(NC(=O)Nc2cccc(OCc3cc(=O)n4cc(C)ccc4n3)c2)c1	.	.	6.3µM*	6.3µM*	.	?
O=C(c1cc(-c2ccc(Cl)c(Cl)c2)on1)N1CCCC1	-4%	-3	4%	-4%	-3%	10%
Cc1ccc(S(=O)(=O)/C=C\C#N)cc1	-7%	12	13µM*	13µM*	-3%	?
CCc1ccc(C(=O)c2cn(Cc3ccccc3)c3cc(OC)c(OC)cc3c2=O)cc1	.	.	?	1%	.	?
